Our source for the Potency values is PubChem BioAssay (Tox21).

Test [1] is described as follows: A CellTox Green Cytotoxicity Assay to monitor cytotoxicity in HepG2 cells - 0 hour (AID 1224882). Further: nearly all actives have a fitted effect of over 35% in size. The gist of the method:
(§1)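 Cytotoxicity was tracked as dead-cell DNA fluorescence in HepG2 cells treated with test compounds at 37 C; each time-point value comes from one kinetic series spanning 0, 8, 16, 24, 32 and 40 h.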

Test [2] is described as follows: A CellTox Green Cytotoxicity Assay to monitor cytotoxicity in HEK293 cells - 8 hour (AID 1224884). Further: nearly all actives have a fitted effect of over 35% in size. Further: potency means the concentration at half of the fitted maximal effect. A digest of the protocol: (§2)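 Real-time, in one plate: 600 HEK293 cells/well with dead-cell DNA dye, pinned compound after 5 h, 37 C incubation over 40 h; viable cells give no appreciable fluorescence.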
Test [3] in a line: qHTS RealTime-Glo MT Cell Viability Assay in HepG2 cells - 16 hour (AID 1224885). Further: nearly all actives have a fitted effect of over 50% in size. Further: potency means the concentration at half of the fitted maximal effect. The gist of the method:
(§3)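 HepG2 cells were seeded at 600 cells/well together with NanoLuc luciferase and a cell-permeant prosubstrate, preincubated 5 h at 37 C/5% CO2, then pin-dosed with compounds in DMSO. Nonlytic luminescence from viable cells was read at each time point.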
Background: In qHTS, concentration-response curves come from the screen itself.

The nature of test [4]: qHTS RealTime-Glo MT Cell Viability Assay in HEK293 cells - 24 hour (AID 1224886). Further: nearly all actives have a fitted effect of over 50% in size. Further: potency means the concentration at half of the fitted maximal effect. A digest of the protocol:
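HEK293 cells were seeded at 600 cells/well together with NanoLuc luciferase and cell-permeant prosubstrate, preincubated 5 h at 37 C/5% CO2, then given compound in DMSO by pintool. Luminescence from viable-cell prosubstrate reduction was read repeatedly over 40 h.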

A short description of test [5]: qHTS RealTime-Glo MT Cell Viability Assay in HEK293 cells - 8 hour (AID 1224887). Further: nearly all actives have a fitted effect of over 50% in size. Further: potency means the concentration at half of the fitted maximal effect. A digest of the protocol: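 Kinetic, non-lysing viability readout. Seed HEK293 (600/well) with reagent, incubate 5 h at 37 C/5% CO2, pin 23 nL compound in DMSO, incubate at 37 C, read luminescence at 0, 8, 16, 24, 32, 40 h.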
A short description of test [6]: A CellTox Green Cytotoxicity Assay to monitor cytotoxicity in HEK293 cells - 16 hour (AID 1224888). Further: nearly all actives have a fitted effect of over 35% in size. Further: potency means the concentration at half of the fitted maximal effect. The gist of the method:
as §2

Test [7] is described as follows: qHTS RealTime-Glo MT Cell Viability Assay in HepG2 cells - 0 hour (AID 1224889). Further: nearly all actives have a fitted effect of over 50% in size. The gist of the method:
as §3

The nature of test [8]: A CellTox Green Cytotoxicity Assay to monitor cytotoxicity in HepG2 cells - 8 hour (AID 1224890). Further: nearly all actives have a fitted effect of over 45% in size. The gist of the method: as §1
Test [9] can be described thus: qHTS assay to identify small molecule HDAC inhibitors (AID 1259364).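 Further: wild-type HCT-116 cells with endogenous class I/II HDAC activity; top concentration of the series differs between compounds; nearly all actives have a fitted effect of over 45% in size.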 The gist of the method:
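HCT-116 wt cells, 1,500/well, overnight attach. Compounds (DMSO) 2 h, 37 °C. HDAC-Glo I/II, 30 min RT. Luminescence.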

Test [10] can be described thus: qHTS assay to identify small molecule HDAC inhibitors - cell viability counter screen (AID 1259365). A digest of the protocol: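 Viability readout: CellTiter-Glo luminescence. Wild-type HCT-116 cells, 2hr compound treatment following overnight attachment at 37 C.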
Test [11] is described as follows: qHTS assay to identify small molecule agonists of the sonic hedgehog signaling (Shh) pathway - cell viability counter screen (AID 1259366). Further: nearly all actives have a fitted effect of over 50% in size. Further: potency means the concentration at half of the fitted maximal effect. A digest of the protocol: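 Viability measured fluorometrically (CellTiter-Fluor, 1hr, 37C) in 3T3 Gli1-Luc reporter cells after 23hr compound exposure within a 24hr incubation at 37C/5% CO2.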
A short description of test [12]: qHTS assay to identify small molecule antagonists of the sonic hedgehog signaling (Shh) pathway - cell viability counter screen (AID 1259367). Further: nearly all actives have a fitted effect of over 55% in size. A digest of the protocol: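 Fluorescence read-out (CellTiter-Fluor, 1 hr at 37C) taken after 23 hr compound treatment of 3T3 Gli1-Luc cells stimulated with conditioned medium. Cells were seeded at 2,000 per well and pre-incubated 4 hr.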

Test [13] in a line: qHTS assay to identify small molecule agonists of the sonic hedgehog signaling (Shh) pathway (AID 1259368; calls by dose curve;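 further: NIH/3T3-derived 3T3Gli1-Luc cells carrying a stable Gli1-driven firefly luciferase reporter; series mostly up to about 92 µM; nearly all actives have a fitted effect of over 15% in size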). The gist of the method:
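Following a 24 hr incubation with DMSO-dissolved compounds at 37 C, 5% CO2, Gli1-Luc NIH/3T3-derived cells received luciferase reagent for 30 min at room temperature prior to luminescence measurement.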

Test [14] is described as follows: qHTS assay to identify small molecule antagonists of the androgen receptor (AR) signaling pathway using the MDA cell line in the presence of 0.5 nM R1881 - cell viability counter screen (AID 1259242). Further: nearly all actives have a fitted effect of over 45% in size. Further: potency means the concentration at half of the fitted maximal effect. A digest of the protocol: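 Cells seeded at 3,000/well and allowed 5 hr at 37C, 0% CO2 before compound transfer and R1881 (0.5 nM final) addition; 16 hr later, live-cell protease fluorescence indicated cytotoxicity.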

The target in test [15] is Androgen receptor (Homo sapiens) (UniProt P10275). Nature of the test: qHTS assay to identify small molecule antagonists of the androgen receptor (AR) signaling pathway using the MDA cell line in the presence of 0.5 nM R1881 (AID 1259243). Further: nearly all actives have a fitted effect of over 50% in size. A digest of the protocol: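 Luminescence from an AR/GR-responsive MMTV-luciferase construct in MDA-kb2 breast carcinoma cells, read 30 min after ONE-Glo, following 16 hr co-treatment with compounds and 0.5 nM R1881.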
Sequence of Androgen receptor (Homo sapiens) (P10275 whole entry, looked up): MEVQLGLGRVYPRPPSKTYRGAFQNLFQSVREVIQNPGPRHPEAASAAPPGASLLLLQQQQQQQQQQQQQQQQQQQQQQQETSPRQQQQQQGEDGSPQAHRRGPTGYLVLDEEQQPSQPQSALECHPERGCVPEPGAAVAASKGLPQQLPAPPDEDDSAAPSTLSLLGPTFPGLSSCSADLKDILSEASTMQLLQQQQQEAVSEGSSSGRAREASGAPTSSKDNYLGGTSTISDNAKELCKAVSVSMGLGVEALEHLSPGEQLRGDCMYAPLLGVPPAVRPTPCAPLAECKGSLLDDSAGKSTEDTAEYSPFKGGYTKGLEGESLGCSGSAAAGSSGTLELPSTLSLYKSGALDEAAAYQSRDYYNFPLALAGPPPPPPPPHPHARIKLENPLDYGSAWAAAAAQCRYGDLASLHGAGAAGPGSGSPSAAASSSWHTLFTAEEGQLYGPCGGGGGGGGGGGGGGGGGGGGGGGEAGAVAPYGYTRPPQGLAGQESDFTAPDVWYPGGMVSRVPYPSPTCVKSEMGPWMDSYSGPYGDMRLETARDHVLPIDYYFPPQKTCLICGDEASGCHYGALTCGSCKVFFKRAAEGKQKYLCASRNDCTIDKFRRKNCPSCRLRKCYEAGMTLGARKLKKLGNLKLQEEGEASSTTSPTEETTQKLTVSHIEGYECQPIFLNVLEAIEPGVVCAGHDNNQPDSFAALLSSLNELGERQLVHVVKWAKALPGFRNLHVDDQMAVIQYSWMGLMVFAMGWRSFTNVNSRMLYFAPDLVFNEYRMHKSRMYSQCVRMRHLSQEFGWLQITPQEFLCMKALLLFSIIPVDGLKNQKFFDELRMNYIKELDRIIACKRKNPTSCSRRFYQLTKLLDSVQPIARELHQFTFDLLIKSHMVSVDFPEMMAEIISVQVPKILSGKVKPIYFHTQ

Test [16] in a line: qHTS assay to identify small molecule antagonists of the sonic hedgehog signaling (Shh) pathway (AID 1259369; calls by dose curve; further: nearly all actives have a fitted effect of over 45% in size; further: potency means the concentration at half of the fitted maximal effect). A digest of the protocol: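 Read-out is luminescence from a firefly luciferase gene controlled by the Gli1 response element, in 3T3Gli1-Luc cells pre-incubated 4hr then exposed to compounds and conditioned medium for 24hr.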
A short description of test [17]: qHTS assay to identify small molecule antagonists of the estrogen receptor alpha (ER-alpha) signaling pathway using the BG1 cell line in the presence of 0.1 nM 17-beta-estradiol - cell viability counter screen (AID 1259241). Further: nearly all actives have a fitted effect of over 40% in size. Further: potency means the concentration at half of the fitted maximal effect. The gist of the method:
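The cell line endogenously expresses full-length ER-alpha and carries four EREs driving luciferase. Cells are cultured 5 days hormone-free, treated 22 hr with compounds and 0.1 nM estradiol, then viability is read by fluorescence.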

In test [18] the target is Estrogen receptor (Homo sapiens) (UniProt P03372). Nature of the test: qHTS assay to identify small molecule antagonists of the estrogen receptor alpha (ER-alpha) signaling pathway using the BG1 cell line in the presence of 0.1 nM 17-beta-estradiol (AID 1259244). Further: nearly all actives have a fitted effect of over 50% in size. Further: potency means the concentration at half of the fitted maximal effect. A digest of the protocol: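 Luciferase signal from VM7Luc4E2 ERE-reporter cells, co-dosed with test compound and 0.1 nM final 17beta-estradiol for 22 h, read with ONE-Glo.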
Sequence of Estrogen receptor (Homo sapiens) (P03372 whole entry, looked up): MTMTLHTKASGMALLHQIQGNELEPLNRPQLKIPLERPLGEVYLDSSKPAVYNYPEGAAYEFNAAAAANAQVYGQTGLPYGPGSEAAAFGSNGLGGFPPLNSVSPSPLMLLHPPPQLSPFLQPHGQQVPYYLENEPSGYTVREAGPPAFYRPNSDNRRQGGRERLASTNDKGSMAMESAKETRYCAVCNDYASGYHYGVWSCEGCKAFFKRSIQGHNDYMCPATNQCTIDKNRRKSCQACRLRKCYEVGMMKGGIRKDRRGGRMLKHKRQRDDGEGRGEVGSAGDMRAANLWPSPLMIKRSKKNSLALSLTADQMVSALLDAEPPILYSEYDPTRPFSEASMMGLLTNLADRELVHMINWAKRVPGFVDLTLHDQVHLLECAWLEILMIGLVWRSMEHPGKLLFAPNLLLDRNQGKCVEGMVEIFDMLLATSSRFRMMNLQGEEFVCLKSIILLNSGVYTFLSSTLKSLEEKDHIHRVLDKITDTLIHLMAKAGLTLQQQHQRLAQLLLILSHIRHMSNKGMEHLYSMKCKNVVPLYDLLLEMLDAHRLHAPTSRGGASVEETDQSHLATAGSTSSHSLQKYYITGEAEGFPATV

Test [19] is described as follows: qHTS assay to identify small molecule phospholipidosis (PLD) inducers (AID 1259344; active means well fitted curve in the direction sought with a large enough effect; an effect the other way counts as inactive or inconclusive). The gist of the method: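 Read-out is LipidTOX Red fluorescence (ex 595/em 615) imaged in HepG2 cells after 24 h compound exposure at 37 C, with Hoechst nuclear counterstain (ex 352/em 461) allowing per-cell normalisation.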

Results filed as inconclusive are left out. Calls of active or inactive are those of the source. Unless noted, the call rests on the fitted dose curve; in most records, active means well fitted curve in the direction sought with a large enough effect in the repeat runs; inconclusive means weak or mixed curves; inactive means no such curve, though single readings can be large; an effect the other way counts as inactive or inconclusive.

Regarding `O=C(O)CC(=O)O`, the Potency result in [1], in test [2], in test [3], in test [4], in test [5] and in [6] was “inactive” each time. Besides, the Potency result in [7], in [8], in test [9], in test [10], in test [11] and in [12] was “inactive” throughout. Further, in test [13], the Potency result is “inactive”.

As to `COc1cccc(OC)c1O`, the Potency entry in test [1], in test [2], in test [3], in [4], in [5] and in [6] was “inactive” in each case. Also, the Potency entry in [7], in test [14], in test [15], in test [9], in [10] and in [11] was “inactive” in each case. In addition, the Potency entry in [12], in [13] and in test [16] was “inactive” in each case.

For the molecule `COc1ccc2sc(C(=O)Nc3nnn[nH]3)c(OC(C)C)c2c1`, the Potency entry in test [1], in [2], in test [3], in [5], in test [6] and in [7] was “inactive” each time. In addition, the Potency entry in [8], in [17], in test [9], in test [10] and in [13] was “inactive” each time. Moreover, the Potency in test [18] was 30.5 µM (active); in [11], 27.2 µM (active); in [16], 6.83 µM (active).

With `CC[N+](CC)(CC)Cc1ccccc1`, the Potency entry in test [1], in [2], in test [3], in test [4], in [5] and in test [6] was “inactive” each time. Moreover, the Potency entry in [7], in test [8], in test [17], in [14], in test [18] and in test [9] was “inactive” throughout. Further, the Potency result in [11], in test [12], in test [13] and in [16] was “inactive” each time.

In the case of `c1ccc(Nc2cccc3ccccc23)cc1`, the Potency result in test [1], in [2], in test [3], in test [4], in [6] and in [7] was “inactive” each time. Moreover, the Potency entry in test [8], in [17], in test [14], in test [18], in test [9] and in [11] was “inactive” each time. For the same molecule, the Potency result in test [12] and in test [13] was “inactive” in each case. The Potency in test [16] was 30.6 µM (active).

Take `C/C=C/c1ccc(OC)c(OC)c1`: the Potency result in [1], in [2], in test [3], in test [4], in test [5] and in test [6] was “inactive” throughout. For the same molecule, the Potency result in test [7], in test [8], in test [17], in [14], in test [9] and in test [10] was “inactive” in each case. Moreover, the Potency result in test [12], in [13] and in test [16] was “inactive” in each case.

Regarding `CCN(CC)c1ccc(N)cc1`, the Potency entry in test [1], in [2], in test [6], in test [7], in test [9] and in [10] was “inactive” each time. Besides, the Potency result in test [13] was “inactive”. For the same molecule, the Potency was 50.3 µM (active) in [3]; 22.5 µM (active) in test [4]; 20 µM (active) in test [5]; 17.7 µM (active) in test [17]; 17.7 µM (active) in test [14]; 35.3 µM (active) in test [11]. Moreover, in test [16], the Potency was 4.99 µM (active).

Take `CCCCCCCC/C=C\CCCCCCCC(=O)N(C)CC(=O)O`: the Potency result in test [1], in test [3], in test [7], in test [8], in test [17] and in [14] was “inactive” each time. The Potency entry in test [18], in test [9], in test [10], in [12] and in test [13] was “inactive” throughout. The Potency is 38.9 µM (active) in [2] and 24.5 µM (active) in test [6].

As to `Clc1cc(Cl)c(-c2c(Cl)c(Cl)cc(Cl)c2Cl)cc1Cl`, the Potency entry in test [1], in [2], in [3], in test [5], in [6] and in test [17] was “inactive” in each case. The Potency entry in test [14], in [15], in [9], in [10], in test [11] and in test [12] was “inactive” in each case. The Potency result in test [13] and in test [16] was “inactive” each time.

For `Brc1ccccn1`, the Potency result in test [1], in test [2], in test [3], in test [4], in [5] and in [6] was “inactive” throughout. The Potency entry in test [7], in test [8], in test [17], in test [14], in test [18] and in test [9] was “inactive” in each case. In addition, the Potency entry in test [10], in [12], in [13] and in [16] was “inactive” throughout.

Regarding `CCN(CC)CCSC(=O)C(c1ccccc1)c1ccccc1`, the Potency result in [1], in [2], in [3], in test [4], in test [5] and in test [7] was “inactive” in each case. The Potency entry in [8], in test [17], in test [18], in test [9], in [10] and in test [11] was “inactive” each time. Also, the Potency result in [12] and in test [13] was “inactive” in each case. For the same molecule, the Potency in test [16] is 23.7 µM (active).

As for `CC(=O)Oc1ccc(C2(c3ccc(OC(C)=O)cc3)Oc3ccccc3NC2=O)cc1`, the Potency result in test [1], in [2], in test [3], in test [4], in test [5] and in test [6] was “inactive” each time. In addition, the Potency result in test [7], in test [8], in test [17], in test [18], in [19] and in test [9] was “inactive” each time. Also, the Potency entry in [10], in test [11] and in [13] was “inactive” throughout. The Potency in test [16] is 8.41 µM (active).
